Laboratory results as given in PubChem BioAssay AID1159580 (chemical genetic matrix, 2015).
Where “and” joins values, the source holds several entries; their conditions need not be identical. Identical values can stand only once. About 2,000 (36%) of roughly 5,500 compounds were called active. Roughly 18% stayed inconclusive and do not appear here. Rule as the data show it: active = normalized growth mostly below about 0.91 (no sharp cut-off); inconclusive = no clear call, values can overlap the other calls; inactive = mostly above about 0.92. The list shows a part of the results.

Assay: chemical genetic growth profiling, strain panel (AID 1159580);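 also: tested at 20 µM; growth read once vehicle control cultures reached saturation at 30 °C; 1 = growth at the plate median or of vehicle wells; lower values mean less growth of the strain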
Conditions: S. cerevisiae deletion strains, growth OD

CC(C)c1nc(N(C)S(C)(=O)=O)nc(-c2ccc(F)cc2)c1/C=C/[C@@H](O)C[C@@H](O)CC(=O)O
normalized growth (locus YAL013W, strain DEP1, stronger effect = lower value): 0.988 (inactive) | normalized growth (locus YAL021C, strain ccr4, stronger effect = lower value): 0.839 (active) | normalized growth (locus YAL026C, strain drs2, stronger effect = lower value): 0.98 (inactive) | normalized growth (locus YAL030W, strain snc1, stronger effect = lower value): 0.998 (inactive) | normalized growth (locus YBL061C, strain skt5, stronger effect = lower value): 1.02 (inactive) | normalized growth (locus YBR009C, strain hhf1, stronger effect = lower value): 0.998 (inactive) | normalized growth (locus YBR021W, strain FUR4, stronger effect = lower value): 0.96 (inactive) | normalized growth (locus YBR023C, strain chs3, stronger effect = lower value): 1.02 (inactive) | normalized growth (locus YBR171W, strain sec66, stronger effect = lower value): 1.01 (inactive) | normalized growth (locus YBR229C, strain ROT2, stronger effect = lower value): 1.01 (inactive) | normalized growth (locus YBR231C, strain swc5, stronger effect = lower value): 0.922 (inactive) | normalized growth (locus YBR279W, strain paf1, stronger effect = lower value): 0.99 (inactive) | normalized growth (locus YCL011C, strain gbp2, stronger effect = lower value): 1.01 (inactive) | normalized growth (locus YCL016C, strain dcc1, stronger effect = lower value): 0.998 (inactive) | normalized growth (locus YCL029C, strain bik1, stronger effect = lower value): 1.01 (inactive) | normalized growth (locus YCL069W, strain vba3, stronger effect = lower value): 1.02 (inactive) | normalized growth (locus YCR088W, strain abp1, stronger effect = lower value): 1.03 (inactive) | normalized growth (locus YDL005C, strain med2, stronger effect = lower value): 1.02 (inactive) | normalized growth (locus YDL035C, strain GPR1, stronger effect = lower value): 1 (inactive) | normalized growth (locus YDL040C, strain nat1, stronger effect = lower value): 1.01 (inactive) | normalized growth (locus YDL074C, strain BRE1, stronger effect = lower value): 0.995 (inactive) | normalized growth (locus YDL101C, strain DUN1, stronger effect = lower value): 0.996 (inactive) | normalized growth (locus YDL134C, strain PPH21, stronger effect = lower value): 0.995 (inactive) | normalized growth (locus YDL185W, strain tfp1, stronger effect = lower value): 0.928 (inactive) | normalized growth (locus YDL192W, strain arf1, stronger effect = lower value): 1 (inactive) | normalized growth (locus YDR001C, strain nth1, stronger effect = lower value): 1.03 (inactive) | normalized growth (locus YDR069C, strain doa4, stronger effect = lower value): 0.971 (inactive) | normalized growth (locus YDR101C, strain arx1, stronger effect = lower value): 0.999 (inactive) | normalized growth (locus YDR137W, strain rgp1, stronger effect = lower value): 1.34 [resistant] (active) | normalized growth (locus YDR150W, strain NUM1, stronger effect = lower value): 1.01 (inactive) | normalized growth (locus YDR159W, strain sac3, stronger effect = lower value): 0.998 (inactive) | normalized growth (locus YDR162C, strain NBP2, stronger effect = lower value): 0.961 (inactive) | normalized growth (locus YDR195W, strain ref2): 1.09 (inactive) | normalized growth (locus YDR297W, strain sur2, stronger effect = lower value): 0.977 (inactive) | normalized growth (locus YDR318W, strain mcm21, stronger effect = lower value): 1.01 (inactive) | normalized growth (locus YDR334W, strain swr1, stronger effect = lower value): 0.982 (inactive) | normalized growth (locus YDR335W, strain msn5, stronger effect = lower value): 1.02 (inactive) | normalized growth (locus YDR388W, stronger effect = lower value): 1.01 (inactive) | normalized growth (locus YDR392W, strain spt3, stronger effect = lower value): 1.02 (inactive) | normalized growth (locus YDR502C, strain sam2, stronger effect = lower value): 1 (inactive) | normalized growth (locus YEL003W, strain gim4, stronger effect = lower value): 1.02 (inactive) | normalized growth (locus YEL037C, strain rad23, stronger effect = lower value): 1.01 (inactive) | normalized growth (locus YEL061C, strain CIN8 (second series), stronger effect = lower value): 1.02 (inactive) | normalized growth (locus YEL061C, strain CIN8, stronger effect = lower value): 0.998 (inactive) | normalized growth (locus YER015W, strain faa2, stronger effect = lower value): 0.99 (inactive) | normalized growth (locus YER016W, strain bim1, stronger effect = lower value): 1.01 (inactive) | normalized growth (locus YER110C, stronger effect = lower value): 0.999 (inactive) | normalized growth (locus YER111C, strain swi4, stronger effect = lower value): 1.02 (inactive) | normalized growth (locus YER155C, strain BEM2 (second series), stronger effect = lower value): 1.02 (inactive) | normalized growth (locus YER155C, strain BEM2, stronger effect = lower value): 0.99 (inactive) | normalized growth (locus YER167W, strain BCK2, stronger effect = lower value): 1 (inactive) | normalized growth (locus YFR010W, strain ubp6, stronger effect = lower value): 0.995 (inactive) | normalized growth (locus YGL078C, strain dbp3, stronger effect = lower value): 0.997 (inactive) | normalized growth (locus YGL086W, strain mad1, stronger effect = lower value): 1.01 (inactive) | normalized growth (locus YGL167C, strain pmr1, stronger effect = lower value): 1.01 (inactive) | normalized growth (locus YGL173C, strain kem1, stronger effect = lower value): 1 (inactive) | normalized growth (locus YGL227W, strain vid30, stronger effect = lower value): 1.02 (inactive) | normalized growth (locus YGL240W, strain doc1, stronger effect = lower value): 1.03 (inactive) | normalized growth (locus YGL248W, strain PDE1, stronger effect = lower value): 0.993 (inactive) | normalized growth (locus YGL253W, strain hxk2, stronger effect = lower value): 1.01 (inactive) | normalized growth (locus YGR078C, strain PAC10, stronger effect = lower value): 1.01 (inactive) | normalized growth (locus YGR135W, strain pre9, stronger effect = lower value): 0.987 (inactive) | normalized growth (locus YGR229C, strain SMI1, stronger effect = lower value): 1.01 (inactive) | normalized growth (locus YGR252W, strain gcn5, stronger effect = lower value): 1.04 (inactive) | normalized growth (locus YHR013C, strain ard1, stronger effect = lower value): 0.972 (inactive) | normalized growth (locus YHR027C, strain rpn1, stronger effect = lower value): 1.01 (inactive) | normalized growth (locus YHR030C, strain SLT2, stronger effect = lower value): 1 (inactive) and 0.0994 (active) | normalized growth (locus YHR079C, strain IRE1 (second series), stronger effect = lower value): 1 (inactive) | normalized growth (locus YHR079C, strain IRE1, stronger effect = lower value): 0.127 (active) | normalized growth (locus YHR094C, strain hxt1, stronger effect = lower value): 1.01 (inactive) | normalized growth (locus YHR129C, strain ARP1, stronger effect = lower value): 0.99 (inactive) | normalized growth (locus YHR142W, strain chs7, stronger effect = lower value): 1.02 (inactive) | normalized growth (locus YHR200W, strain rpn10, stronger effect = lower value): 1 (inactive) | normalized growth (locus YIL066C, strain RNR3, stronger effect = lower value): 1.02 (inactive) | normalized growth (locus YIL073C, strain SPO22, stronger effect = lower value): 1 (inactive) | normalized growth (locus YIL125W, strain kgd1, stronger effect = lower value): 1.02 (inactive) | normalized growth (locus YIR030C, strain dcg1, stronger effect = lower value): 1.01 (inactive) | normalized growth (locus YJL092W, strain hpr5, stronger effect = lower value): 1.03 (inactive) | normalized growth (locus YJL095W, strain BCK1 (second series), stronger effect = lower value): 0.986 (inactive) | normalized growth (locus YJL095W, strain BCK1, stronger effect = lower value): 0.996 (inactive) and 0.12 (active) | normalized growth (locus YJL115W, strain asf1, stronger effect = lower value): 1 (inactive) | normalized growth (locus YJL129C, strain trk1, stronger effect = lower value): 1.08 (inactive) | normalized growth (locus YJL134W, strain LCB3, stronger effect = lower value): 1 (inactive) | normalized growth (locus YJL154C, strain vps35, stronger effect = lower value): 1.01 (inactive) | normalized growth (locus YJL164C, strain tpk1, stronger effect = lower value): 1 (inactive) | normalized growth (locus YJL166W, strain qcr8, stronger effect = lower value): 0.994 (inactive) | normalized growth (locus YJL168C, strain set2, stronger effect = lower value): 1.01 (inactive) | normalized growth (locus YJL187C, strain SWE1 (second series), stronger effect = lower value): 1 (inactive) | normalized growth (locus YJL187C, strain SWE1, stronger effect = lower value): 0.998 (inactive) | normalized growth (locus YJR043C, strain POL32, stronger effect = lower value): 0.997 (inactive) | normalized growth (locus YJR066W, strain TOR1, stronger effect = lower value): 0.00783 (active)
